IDE exosite FP: insulin-degrading enzyme (human) exo-site inhibition | purified IDE, FL-6b probe fluorescence polarization; stronger effect = lower value | z-score at 20 µM | hit rate 6.3% among 17,000 | AID 1259349;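 active = z-score of -3 or lower, meaning strong loss of probe binding signal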;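 also: His-tagged human IDE residues 42-1019 made in E. coli with 30 nM FL-6b probe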
Target sequence (P14735 42-1019 limits assumed): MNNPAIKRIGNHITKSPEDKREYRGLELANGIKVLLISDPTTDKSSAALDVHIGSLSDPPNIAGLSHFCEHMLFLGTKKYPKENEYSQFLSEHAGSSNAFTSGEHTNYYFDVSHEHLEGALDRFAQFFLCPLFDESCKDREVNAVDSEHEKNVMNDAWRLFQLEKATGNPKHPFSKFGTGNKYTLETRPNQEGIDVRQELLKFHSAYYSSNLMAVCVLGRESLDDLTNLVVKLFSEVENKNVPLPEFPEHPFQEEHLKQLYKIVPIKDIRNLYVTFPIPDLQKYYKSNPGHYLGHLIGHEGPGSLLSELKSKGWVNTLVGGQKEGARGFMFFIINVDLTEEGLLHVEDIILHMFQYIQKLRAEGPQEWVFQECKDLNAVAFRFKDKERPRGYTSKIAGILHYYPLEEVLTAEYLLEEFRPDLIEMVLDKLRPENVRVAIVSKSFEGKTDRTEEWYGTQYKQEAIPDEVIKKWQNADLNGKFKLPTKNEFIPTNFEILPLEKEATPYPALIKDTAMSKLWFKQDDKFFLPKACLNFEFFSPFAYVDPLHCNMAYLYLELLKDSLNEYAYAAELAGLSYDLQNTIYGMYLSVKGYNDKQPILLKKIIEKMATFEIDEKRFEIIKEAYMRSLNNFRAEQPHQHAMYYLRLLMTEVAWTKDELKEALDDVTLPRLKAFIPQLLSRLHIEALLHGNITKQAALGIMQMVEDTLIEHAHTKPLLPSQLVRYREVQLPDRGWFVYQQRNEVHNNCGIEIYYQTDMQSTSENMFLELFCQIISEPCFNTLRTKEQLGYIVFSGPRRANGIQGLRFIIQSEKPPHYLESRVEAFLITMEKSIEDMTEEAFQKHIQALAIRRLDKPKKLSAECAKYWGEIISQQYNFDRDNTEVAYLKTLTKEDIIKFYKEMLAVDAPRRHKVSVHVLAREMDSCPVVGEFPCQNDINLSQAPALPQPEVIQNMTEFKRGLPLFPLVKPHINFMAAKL
Large screens that a line does not name were inactive. This excerpt belongs to a sample that is enriched for hits.

CC(C)NC(=O)N[C@H]1CC[C@@H](CC(=O)NCCCN(C)C)O[C@@H]1CO	none
COCC#Cc1ccc([C@H]2[C@@H](CO)N3CCCCN(Cc4ccncc4)C[C@H]23)cc1	none
OC[C@@H]1[C@@H](c2ccc(C#CC3CCCC3)cc2)[C@H]2CN(CCC(F)(F)F)CCCCN12	none
Cc1cccc(-c2ccc([C@@H]3[C@@H](CO)N4CCCCN(C(=O)c5cccnc5)C[C@H]34)cc2)c1	IDE exosite FP -4.33
Cc1cccc(-c2ccc([C@H]3[C@H]4CN(C(=O)c5cccnc5)CCCCN4[C@H]3CO)cc2)c1	none
Cc1cccc(-c2ccc([C@@H]3[C@@H](CO)N4CCCCN(S(=O)(=O)c5cccc(C)c5)C[C@H]34)cc2)c1	none
COc1cccc(-c2ccc([C@@H]3[C@H](CO)N4C(=O)CN(C(=O)c5cccnc5)C[C@@H]34)cc2)c1	none
CCCC#Cc1ccc([C@@H]2[C@@H](CO)N3CCCCN(Cc4ccncc4)C[C@H]23)cc1	none
COc1cccc(S(=O)(=O)N2C[C@@H](O)COC[C@H]3O[C@H](CC(=O)NCCCN4CCOCC4)CC[C@@H]32)c1	none
O=C(C[C@@H]1CC[C@H]2NC[C@H](O)COC[C@@H]2O1)Nc1nccs1	none
Cc1ccccc1-c1ccc([C@@H]2[C@H]3CN(S(C)(=O)=O)CCCCN3[C@H]2CO)cc1	IDE exosite FP -5.2
O=C(C1CCOCC1)N1CC(=O)N2[C@H](CO)[C@H](c3ccc(-c4ccccc4F)cc3)[C@H]2C1	IDE exosite FP -7.59
O=C(c1cccnc1)N1CC(=O)N2[C@H](C1)[C@H](c1ccc(/C=C/c3ccccc3)cc1)[C@@H]2CO	IDE exosite FP -4.53
COc1ccc2c3c(n(C)c2c1)[C@H](CO)N(Cc1cccc(F)c1)CC31CCN(C(=O)Cc2ccccc2)CC1	IDE exosite FP -3.7
CN1CCCCN2[C@H](CO)[C@@H](c3ccc(-c4ccccc4)cc3)[C@H]2C1	none
CCS(=O)(=O)N1CCCCN2[C@H](CO)[C@@H](c3ccc(-c4ccccc4C)cc3)[C@H]2C1	none
O=C1CN(S(=O)(=O)Cc2ccccc2)C[C@H]2[C@@H](c3ccc(C#Cc4cccc(F)c4)cc3)[C@H](CO)N12	none
N#C[C@@H]1[C@H](c2ccc(C3=CCCCC3)cc2)[C@@H](CO)N1C(=O)c1ccccn1	none
Cc1cccc(-c2ccc([C@H]3[C@H](CO)N4CCCCN(S(=O)(=O)c5cccc(C)c5)C[C@@H]34)cc2)c1	none
CC(C)NC(=O)N1[C@@H](CO)[C@@H](c2ccccc2)C12CN(C(=O)c1ccccn1)C2	none
CC(C)CC#Cc1ccc([C@@H]2[C@H](CO)N3C(=O)CN(C(=O)Nc4ccc(F)cc4)C[C@@H]23)cc1	none
COc1ccccc1CN1C[C@@H]2N[C@H](C1)C2c1ccc(-c2ccc(C#N)cc2)cc1 (stereo not given in full)	none
CN1C(=O)c2cc(NC(=O)Nc3ccccc3F)ccc2OC[C@@H]2O[C@H](CC(=O)NCCc3ccncc3)CC[C@@H]21	none
O=C(c1ccc(F)cc1)N1CCCCN2[C@H](C1)[C@H](c1ccc(/C=C/c3ccccc3)cc1)[C@@H]2CO	none
Cc1ccccc1S(=O)(=O)N1CCCCN2[C@H](CO)[C@@H](c3ccc(-c4cncnc4)cc3)[C@H]2C1	none
OC[C@H]1[C@H](c2ccc(/C=C/c3ccccc3)cc2)[C@@H]2CN(Cc3cccnc3)CCCCN12	none
C(=C\c1ccc(C2[C@H]3CNC[C@@H]2N3CC2CCOCC2)cc1)/c1ccccc1 (stereo not given in full)	none
CO[C@@H](CN(C)C(=O)C1CCOCC1)[C@@H](C)CN([C@@H](C)CO)S(=O)(=O)c1ccccc1	none
COc1ccccc1CN1C[C@@H]2N[C@H](C1)C2c1ccc(-c2ccc(C(=O)N(C)C)cc2)cc1 (stereo not given in full)	none
O=C(C1CCOCC1)N1CC(=O)N2[C@@H](CO)[C@@H](c3ccc(C#CC4CC4)cc3)[C@@H]2C1	none
C[C@H](O)C#Cc1ccc([C@@H]2[C@@H](CO)N3CCCCN(C(=O)c4ccc5c(c4)OCO5)C[C@H]23)cc1	none
C[C@H]1CCCCO[C@H](CN(C)C(=O)NC2CCCCC2)[C@@H](C)CN([C@@H](C)CO)C(=O)c2cc(N(C)C)ccc2O1	none
Cc1ccccc1S(=O)(=O)N1CCCCN2[C@@H](CO)[C@@H](c3ccc(C#CCN(C)C)cc3)[C@@H]2C1	none
COCC(=O)N1CCC2(CC1)CN(Cc1cc(F)ccc1F)[C@H](CO)c1c2c2ccc(OC)cc2n1C	IDE exosite FP -4
Cc1cccc(-c2ccc([C@H]3[C@H]4CN(S(=O)(=O)c5ccccc5C)CCCCN4[C@H]3CO)cc2)c1	none
CCc1cnc(N2[C@H](C#N)[C@H](c3ccc(C4=CCCC4)cc3)[C@H]2CO)s1	none
O=C(Cc1ccccn1)N1CC(=O)N2[C@@H](CO)[C@@H](c3ccc(-c4ccccc4)cc3)[C@@H]2C1	IDE exosite FP -5.6
COc1ccc(C#Cc2ccc([C@H]3[C@@H](CO)N4C(=O)CN(C(=O)c5ccccc5)C[C@H]34)cc2)cc1	none
O=C(C1CCOCC1)N1CC(=O)N2[C@@H](CO)[C@H](c3ccc(-c4ccccc4F)cc3)[C@@H]2C1	none
Cc1ccccc1-c1ccc(C2[C@H]3CNC[C@@H]2N3Cc2ccc3c(c2)OCO3)cc1 (stereo not given in full)	none
C/C=C/c1ccc([C@H]2[C@@H](CO)N3CCCCN(C)C[C@H]23)cc1	none
COc1cccc(-c2ccc([C@H]3[C@@H](CO)N4C(=O)CN(C(=O)c5ccncc5)C[C@@H]34)cc2)c1	IDE exosite FP -8.6
C(=C\c1ccc(C2[C@H]3CNC[C@@H]2N3Cc2cncnc2)cc1)/c1ccccc1 (stereo not given in full)	none
O=C(Cc1cccnc1)N1[C@H](CO)[C@H](c2ccccc2)[C@H]1CNCC1CCC1	none
C[C@@H]1CN([C@H](C)CO)C(=O)c2cc(NC(=O)Nc3ccc(C(F)(F)F)cc3)ccc2O[C@@H](C)CCCCO[C@@H]1CN(C)S(=O)(=O)c1ccc(Cl)cc1	none
CN(C)C(=O)c1cccc(-c2ccc([C@@H]3[C@@H](C#N)N(C(=O)C4CCCCC4)[C@H]3CO)cc2)c1	none
CC(C)CC#Cc1ccc([C@@H]2[C@@H](CO)N3C(=O)CN(C(=O)NC(C)C)C[C@@H]23)cc1	none
CO[C@H]1CN(C)C(=O)c2cc(NC(=O)C3CCOCC3)ccc2OC[C@H](C)NC[C@H]1C	none
C[C@@H]1CN([C@H](C)CO)C(=O)c2ccccc2-c2ccccc2CO[C@H]1CN(C)C(=O)[C@@H](Cc1ccccc1)N(C)C	none
O=C(c1cccnc1)N1CC(=O)N2[C@H](C1)[C@@H](c1ccc(/C=C/c3ccccc3)cc1)[C@@H]2CO	IDE exosite FP -7.74
O=C(C1CCCCC1)N1CC(=O)N2[C@H](C1)[C@H](c1ccc(-c3ccccc3F)cc1)[C@@H]2CO	none
Cc1cccc(-c2ccc([C@@H]3[C@@H](CO)N4C(=O)CN(C(=O)Cc5ccccn5)C[C@H]34)cc2)c1	IDE exosite FP -5.7
Cc1ccccc1S(=O)(=O)N1CCCCN2[C@H](CO)[C@H](c3ccc(-c4cccnc4)cc3)[C@H]2C1	none
C[C@@H]1CN([C@H](C)CO)C(=O)c2ccccc2-c2ccccc2CO[C@@H]1CN(C)S(=O)(=O)c1cn(C)cn1	none
c1ccc(CN2[C@@H]3CNC[C@H]2C3c2ccc(-c3cccnc3)cc2)nc1 (stereo not given in full)	none
C[C@H](CO)N1C[C@H](C)[C@H](CN(C)C(=O)Nc2ccc3c(c2)OCO3)OCc2cn(nn2)CCCC1=O	none

Screens deposited in PubChem by Broad Institute.
